ClpP mod: qHTS Assay for Activators of ClpP; ATP-dependent Clp protease proteolytic subunit (Bacillus subtilis (strain 168)), P80244; purified B. subtilis ClpP, FRET peptide cleavage, 20 min; Potency, µM (top dose mostly 57.5 µM); actives 1.9% (n = 340,000); active = well fitted falling curve with a large enough effect; inconclusive = small, poorly fitted or top-dose-only effect; inactive = no such curve, though single readings can be large or run the other way; also: the source files actives as falling curves though it sought activators and does not explain the sign; nearly all actives have a fitted effect of over 65% in size
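Purified B. subtilis ClpP, 10 microg/mL final in Tris/HCl pH8 with KCl, BSA, glycerol and Tween-20, cleaved an Abz/nitrotyrosine-quenched decapeptide. Fluorescence (ex 320, em 430) was read at 0 and 20 min at room temperature. Delta was normalized to 5.8 microM ADEP and DMSO/no-enzyme controls.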
DRD3 antagonist: qHTS of D3 Dopamine Receptor Antagonist: qHTS | D(3) dopamine receptor (Homo sapiens), P35462 | D3R cells, DiscoveRx beta-arrestin luminescence, antagonist mode; active compounds read low | max response, negative = inhibition, % | actives 2.5% (n = 360,000); in the data active = max response below about -50%; inconclusive = no clear call, values can overlap the other calls
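Cells expressing the human receptor were seeded at 1500 cells/well, incubated overnight at 37 degrees C in 5% CO2, then exposed to library compounds with dopamine controls for 90 minutes at 37 degrees C before luminescent detection.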
GLP-1R agonist: qHTS of GLP-1 Receptor Agonists | actives 0.007% (n = 380,000) | Potency, µM (doses to about 45.6 µM), hits mostly activators | HEK293 GLP-1R CRE-luciferase, luminescence, 4-6 h; cells express a hypersensitive GLP-1R form | Glucagon-like peptide 1 receptor (Homo sapiens), P43220
Target sequence (P43220 whole entry, looked up): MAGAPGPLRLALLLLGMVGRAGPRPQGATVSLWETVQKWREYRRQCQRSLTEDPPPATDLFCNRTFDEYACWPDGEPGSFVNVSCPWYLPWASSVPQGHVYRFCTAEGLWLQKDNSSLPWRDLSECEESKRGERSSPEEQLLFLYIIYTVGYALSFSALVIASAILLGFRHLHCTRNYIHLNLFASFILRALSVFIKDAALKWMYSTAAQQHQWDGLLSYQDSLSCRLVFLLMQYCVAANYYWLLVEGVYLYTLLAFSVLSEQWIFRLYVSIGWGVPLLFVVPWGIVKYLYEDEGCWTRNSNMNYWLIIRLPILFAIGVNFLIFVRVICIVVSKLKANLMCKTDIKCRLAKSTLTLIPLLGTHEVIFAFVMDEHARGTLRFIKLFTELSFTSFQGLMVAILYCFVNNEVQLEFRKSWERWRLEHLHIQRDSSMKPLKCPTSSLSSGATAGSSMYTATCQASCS
GLP1R cytotox: qHTS of GLP-1 Receptor Inverse Agonists: Cytotox Screen | HEK293 cAMP-luciferase reporter cells, luminescence, 24 h | Potency, µM (highest dose often 38.3 µM), actives largely listed as inhibitors | AID 624418, 2012 | actives 0.13% (n = 410,000);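 also: loss of luciferase light is scored as toxicity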
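A 23 nL compound transfer followed 12 hours of cell culture at 37 deg C; exposure then lasted 24 hr. Luciferase assay detection reagent was dispensed and plates read for luminescence after a 12 min room-temperature wait.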
GLP1R inv ag: qHTS of GLP-1 Receptor Inverse Agonists (Inhibition Mode); Glucagon-like peptide 1 receptor (Homo sapiens), P43220; HEK293 GLP-1R CRE-luciferase, luminescence, 24 h; GLP-1R form is constitutively active; Potency, µM (top dose mostly 38.3 µM), hits mostly inhibitors; actives 1.6% (n = 410,000); AID 624417, 2012; also: nearly all actives have a fitted effect of over 55% in size
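GLP-1R inverse agonism mode: basal reporter luminescence in engineered HEK293 cells measured after one day of compound exposure at 37 deg C, with a 12 min room-temperature detection step.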
D3 ag: qHTS of D3 Dopamine Receptor Agonist: qHTS; D(3) dopamine receptor (Homo sapiens), P35462; D3R DiscoveRx beta-arrestin cells, luminescence, 90 min; max activation, %; actives 0.58% (n = 410,000); AID 652048, 2013; in the data active = max activation above about 30%
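Agonist mode: compounds and dopamine controls were applied to plated cells for 90 min at 37 degrees C after an overnight attachment at 1500 cells/well. Luminescent read-out followed 30 - 60 minutes at room temperature with DiscoveRx detection reagent.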
Large screens that a line does not name were inactive. An excerpt weighted towards active compounds, which were near 5.7% of everything screened. Unless noted, calls follow the shape of the dose curve; as a rule, active = well fitted curve in the direction sought with a large enough effect; inconclusive = small, poorly fitted or top-dose-only effect, or another doubt; inactive = no such curve, though single readings can be large; an effect the other way counts as inactive or inconclusive.

FC(F)(F)c1cc(C(F)(F)F)c2ccc(N3CCN(c4ccc(Cl)cc4)CC3)nc2n1	none
COc1ccc(-c2noc(CCCCC(=O)N3CCN(c4cc(C)ccc4C)CC3)n2)cc1	GLP1R inv ag inconclusive, D3 ag 53
COc1ccc(-c2cc(C)no2)cc1S(=O)(=O)NCc1cccs1	GLP1R inv ag inconclusive (no result: DRD3 antagonist, GLP-1R agonist)
COCCCNC(=O)C[C@@H]1C[C@@]2(C(=O)OC)CC(C)(C)CC=C2N(CCc2ccc(OC)c(OC)c2)C1=O	DRD3 antagonist -70 (no result: GLP-1R agonist)
Cc1cnccc1/C=C/c1ccc(N)cc1	none (no result: DRD3 antagonist, GLP-1R agonist, GLP1R cytotox, GLP1R inv ag, D3 ag)
CCCCc1ccc(NC(=S)Nc2cccnc2)cc1	none
CCOC(=O)c1c(-c2ccccc2)oc2ccc(OCC(O)CNCCN(C)C)cc12 (stereo not drawn)	ClpP mod 35µM, DRD3 antagonist inconclusive, GLP1R cytotox inconclusive, GLP1R inv ag 5µM
O=C(CNS(=O)(=O)c1cccc(Cl)c1)Nc1ccc(-c2nc3ccccc3s2)cc1	none
CC1(C)Cc2c(C#N)c(NCc3ccco3)nc(-c3ccco3)c2CO1	ClpP mod 31.6µM
CC(C)CCNC(=O)C(c1ccc(O)cc1)N(Cc1cccs1)C(=O)C1COc2ccccc2O1 (stereo not drawn)	GLP1R cytotox inconclusive, GLP1R inv ag 11µM
CC(=O)Nc1sc2c(c1CN1CCN(c3ccc(F)cc3)CC1)CCCC2	GLP1R inv ag 7.08µM
COc1ccccc1N1CCN(C(=O)CN2C(=O)COc3ccc(S(=O)(=O)N4CCOCC4)cc32)CC1	none (no result: DRD3 antagonist)
COC(=O)c1[nH]c2cc(OC)ccc2c1NC(=O)CCN1CCCCC1	ClpP mod inconclusive
Cc1ccc(-c2csc(N3CCC[C@@H]3C(=O)NCCn3c(-c4ccncc4)nc4ccccc43)n2)cc1	GLP1R inv ag 13µM
CCOC(=O)c1scc(-c2ccc(C)cc2)c1S(=O)(=O)N1CCN(c2ccccc2F)CC1	GLP1R inv ag 7.9µM (no result: DRD3 antagonist, GLP-1R agonist)
Cc1ccc(C(=O)Nc2nnc([C@H]3C[C@H](O)[C@@H](CO)O3)s2)cc1	DRD3 antagonist -76.5
O=[N+]([O-])c1ccc2cccnc2c1	none
CCNc1ccc(C(=O)O)cc1N	ClpP mod 25µM
Cc1ccccc1OCCCCn1nnc2sc3c(c2c1=O)CCC(C)C3 (stereo not drawn)	none (no result: DRD3 antagonist, GLP-1R agonist)
O=S(=O)(c1ccccc1)c1nc(-c2ccccc2Cl)oc1NCCN1CCOCC1	none
COc1ccc(C[C@@H]2CN3C(=NC[C@@H]3Cc3ccc(O)cc3)N2C[C@H](C)NC(=O)CCC2CCCCC2)cc1	GLP1R inv ag inconclusive
Cc1ccc(C)c(Cn2c(=O)cc(C)c3c(C)nn(C)c32)c1	none (no result: DRD3 antagonist, GLP-1R agonist)
COc1ccccc1NC(=S)NNC(=O)c1c(Cl)c(C)nn1C	none
COc1ccc(C2/C=C\CN(C(=O)C3CCCC3)[C@H](Cc3ccccc3)C(=O)N2Cc2ccc(F)cc2)cc1 (stereo partly drawn)	DRD3 antagonist -68, GLP1R inv ag 4.5µM
O=C(CCc1nc(-c2ccccc2F)no1)NCc1ccco1	DRD3 antagonist -88
Cc1ccc(S(=O)(=O)NCCSc2nnnn2-c2ccc(Cl)c(C(=O)O)c2)cc1	none (no result: DRD3 antagonist)
CC(C)CNC(=S)Nc1ccc(Oc2ccccc2)cc1	GLP1R cytotox inconclusive, GLP1R inv ag 11µM
CC(C)C[C@@H](CN1CCC[C@@H]1CN1C(=S)NC[C@@H]1Cc1ccccc1)N1C[C@H](Cc2ccc(O)cc2)N(CC2CCCCC2)C1=S	none
CC(C)(C)CC(C)(C)N=C1Nc2ccc(Cl)cc2NC12C[C@H]1CCC(=O)N3CC[C@@H](C2)[C@@H]13 (stereo partly drawn)	none (no result: DRD3 antagonist, GLP-1R agonist, GLP1R cytotox, GLP1R inv ag, D3 ag)
COc1cc(O)c(C(CCN2CCN(c3ccccc3)CC2)c2cc(OC)c(OC)c(OC)c2)c(OC)c1 (stereo not drawn)	DRD3 antagonist -137.4, GLP1R inv ag inconclusive
O=C(NCCN1CCC(n2c(=O)[nH]c3ccccc32)CC1)c1cccc(Cl)c1	DRD3 antagonist -98, GLP1R inv ag inconclusive
COc1ccc(-n2c(=O)c3c4c(sc3n(Cc3ccc(F)cc3)c2=O)CN(C(C)=O)CC4)c(OC)c1	none (no result: DRD3 antagonist, GLP-1R agonist)
CC1(C(=O)Nc2ccc3c(c2)OCO3)CCN1C(=O)CCc1ccc(Cl)cc1Cl (stereo not drawn)	GLP1R inv ag inconclusive
